Experiment in all cases: DAPPL (digital affinity profiling via proximity ligation, sequencing); 10 mM Tris-HCl pH 7.5, 50 mM NaCl, 1 mM DTT, 4% glycerol, room temperature, 30 min; GST-TFs on glutathione beads, 16-mer random dsDNA library, 0.1% formaldehyde crosslink after washing; high values mean tight binding
What all share (details): protein: recombinant; tags: N-terminal GST; dsDNA, one strand shown

The target in one assay is T1, ELK4 (Homo sapiens, UniProt P28324-2 1-405).
T1 sequence: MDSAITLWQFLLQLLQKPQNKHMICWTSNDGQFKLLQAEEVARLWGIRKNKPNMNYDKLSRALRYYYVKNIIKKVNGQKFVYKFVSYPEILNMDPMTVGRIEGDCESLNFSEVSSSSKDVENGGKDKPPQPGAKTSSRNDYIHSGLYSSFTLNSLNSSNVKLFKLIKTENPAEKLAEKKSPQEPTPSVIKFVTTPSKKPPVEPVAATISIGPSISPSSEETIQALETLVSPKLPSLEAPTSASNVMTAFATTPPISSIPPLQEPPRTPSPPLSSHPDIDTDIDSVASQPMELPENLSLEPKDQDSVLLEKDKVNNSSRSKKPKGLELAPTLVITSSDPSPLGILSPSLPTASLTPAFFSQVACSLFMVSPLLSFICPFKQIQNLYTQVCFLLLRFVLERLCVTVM
Summed up:
(§1)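 A tag-only sample was pooled with DNA-barcoded human transcription factors that had been expressed in yeast as GST fusions and captured on glutathione beads. The pools were incubated for 30 min at room temperature with 200 nmole of a random double-stranded 16-mer DNA library in Tris/NaCl/DTT/glycerol buffer, then washed, crosslinked with 0.1% formaldehyde, proximity-ligated (BsaI/T4 ligase, 1 h, 37 °C), PCR-amplified and sequenced on an Illumina NextSeq500. Binding signal is each hexamer's read frequency for a factor divided by its frequency for the tag-only sample.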

Another assay deals with T2, ELF3 (Homo sapiens, UniProt P78545 1-371).
T2 sequence: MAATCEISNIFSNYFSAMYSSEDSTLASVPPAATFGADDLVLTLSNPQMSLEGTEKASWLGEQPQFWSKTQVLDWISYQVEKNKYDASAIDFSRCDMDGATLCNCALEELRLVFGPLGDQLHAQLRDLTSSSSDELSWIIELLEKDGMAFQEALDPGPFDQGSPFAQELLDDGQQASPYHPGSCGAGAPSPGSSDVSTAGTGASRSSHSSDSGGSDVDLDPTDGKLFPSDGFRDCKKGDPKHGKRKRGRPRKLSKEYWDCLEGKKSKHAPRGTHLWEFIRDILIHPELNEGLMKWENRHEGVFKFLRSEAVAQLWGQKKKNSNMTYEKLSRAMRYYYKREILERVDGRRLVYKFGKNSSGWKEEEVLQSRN
Summed up:
as §1

Another assay deals with ETV1 (Homo sapiens, UniProt P50549 1-477). An outline of the steps: as §1
The next assay has as its target T3, ERF (Homo sapiens, UniProt P50548 1-548).
T3 sequence: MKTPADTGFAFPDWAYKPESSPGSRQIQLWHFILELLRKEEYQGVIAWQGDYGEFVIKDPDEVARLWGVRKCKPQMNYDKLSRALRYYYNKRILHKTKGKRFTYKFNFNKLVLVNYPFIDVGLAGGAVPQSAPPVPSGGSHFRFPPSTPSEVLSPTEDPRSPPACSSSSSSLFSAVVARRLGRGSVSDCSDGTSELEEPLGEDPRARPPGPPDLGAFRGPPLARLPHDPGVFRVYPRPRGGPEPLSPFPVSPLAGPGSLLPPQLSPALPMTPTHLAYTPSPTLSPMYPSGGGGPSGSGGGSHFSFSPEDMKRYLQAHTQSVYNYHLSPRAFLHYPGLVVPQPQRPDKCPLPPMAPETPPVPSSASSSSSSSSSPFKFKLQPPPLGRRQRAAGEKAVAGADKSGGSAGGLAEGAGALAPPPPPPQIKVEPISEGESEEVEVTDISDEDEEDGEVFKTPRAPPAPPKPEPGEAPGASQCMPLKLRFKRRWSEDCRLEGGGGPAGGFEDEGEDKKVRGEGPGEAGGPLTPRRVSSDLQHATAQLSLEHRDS
Summed up: as §1

For another assay, the target named is T4, ETV3L (Homo sapiens, UniProt Q6ZN32 1-361).
T4 sequence: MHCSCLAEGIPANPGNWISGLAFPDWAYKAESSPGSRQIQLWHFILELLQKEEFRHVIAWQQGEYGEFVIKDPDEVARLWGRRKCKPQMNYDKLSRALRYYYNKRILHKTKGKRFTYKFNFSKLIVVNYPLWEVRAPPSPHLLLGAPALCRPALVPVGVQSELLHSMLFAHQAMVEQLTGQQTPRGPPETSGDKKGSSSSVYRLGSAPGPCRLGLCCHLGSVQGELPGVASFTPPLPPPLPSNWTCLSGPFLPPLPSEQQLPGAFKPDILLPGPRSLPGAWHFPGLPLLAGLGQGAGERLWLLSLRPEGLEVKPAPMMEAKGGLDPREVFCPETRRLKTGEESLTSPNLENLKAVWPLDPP
Summed up: as §1

For a further assay, the target named is T5, ETS2 (Homo sapiens, UniProt P15036 1-469).
T5 sequence: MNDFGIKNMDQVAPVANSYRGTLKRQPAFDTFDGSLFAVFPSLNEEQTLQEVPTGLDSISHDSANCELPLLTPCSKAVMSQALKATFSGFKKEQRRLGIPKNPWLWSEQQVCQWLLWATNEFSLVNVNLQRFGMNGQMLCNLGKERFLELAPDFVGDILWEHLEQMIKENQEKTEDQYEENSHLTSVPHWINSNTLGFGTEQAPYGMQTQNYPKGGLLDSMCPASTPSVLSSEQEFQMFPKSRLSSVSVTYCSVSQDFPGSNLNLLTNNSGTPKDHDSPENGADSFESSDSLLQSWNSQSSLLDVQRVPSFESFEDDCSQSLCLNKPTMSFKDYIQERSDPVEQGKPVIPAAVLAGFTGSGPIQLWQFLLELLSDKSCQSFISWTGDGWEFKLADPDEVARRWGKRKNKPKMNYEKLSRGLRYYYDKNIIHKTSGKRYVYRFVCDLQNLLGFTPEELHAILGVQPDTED
An outline of the steps: as §1

The target in a further assay is T6, SPDEF (Homo sapiens, UniProt O95238 1-335).
T6 sequence: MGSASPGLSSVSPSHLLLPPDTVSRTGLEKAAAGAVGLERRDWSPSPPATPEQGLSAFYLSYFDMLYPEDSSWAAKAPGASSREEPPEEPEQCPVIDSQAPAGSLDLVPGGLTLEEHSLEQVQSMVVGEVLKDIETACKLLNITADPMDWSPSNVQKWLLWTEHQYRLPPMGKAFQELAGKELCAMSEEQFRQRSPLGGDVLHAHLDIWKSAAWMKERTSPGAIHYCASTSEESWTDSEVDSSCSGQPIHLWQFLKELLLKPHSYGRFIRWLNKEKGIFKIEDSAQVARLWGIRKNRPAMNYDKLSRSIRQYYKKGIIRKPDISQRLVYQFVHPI
An outline of the steps: as §1

For a further assay, the target named is T7, ETV7 (Homo sapiens, UniProt Q9Y603 1-341).
T7 sequence: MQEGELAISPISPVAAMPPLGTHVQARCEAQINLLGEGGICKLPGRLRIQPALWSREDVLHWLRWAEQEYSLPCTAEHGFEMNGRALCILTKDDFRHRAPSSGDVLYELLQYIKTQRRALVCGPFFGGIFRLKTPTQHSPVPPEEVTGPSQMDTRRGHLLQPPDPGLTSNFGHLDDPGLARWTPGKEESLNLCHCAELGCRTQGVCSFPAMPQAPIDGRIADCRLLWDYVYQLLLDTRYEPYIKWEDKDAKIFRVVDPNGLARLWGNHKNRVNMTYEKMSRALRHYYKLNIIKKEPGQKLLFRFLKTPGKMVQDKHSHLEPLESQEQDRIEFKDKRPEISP
An outline of the steps:
as §1

The target of a further assay is T8, ETV3 (Homo sapiens, UniProt P41162-2 1-143).
T8 sequence: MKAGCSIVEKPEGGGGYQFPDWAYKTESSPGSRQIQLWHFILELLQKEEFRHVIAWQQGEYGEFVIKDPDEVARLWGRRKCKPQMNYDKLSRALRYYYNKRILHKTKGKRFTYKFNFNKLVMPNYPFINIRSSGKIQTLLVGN
Summed up: as §1

In a further assay the target is ETV6 (Homo sapiens, UniProt P41212 1-452). Summed up: as §1
Chain of ETV6 (P41212 whole entry): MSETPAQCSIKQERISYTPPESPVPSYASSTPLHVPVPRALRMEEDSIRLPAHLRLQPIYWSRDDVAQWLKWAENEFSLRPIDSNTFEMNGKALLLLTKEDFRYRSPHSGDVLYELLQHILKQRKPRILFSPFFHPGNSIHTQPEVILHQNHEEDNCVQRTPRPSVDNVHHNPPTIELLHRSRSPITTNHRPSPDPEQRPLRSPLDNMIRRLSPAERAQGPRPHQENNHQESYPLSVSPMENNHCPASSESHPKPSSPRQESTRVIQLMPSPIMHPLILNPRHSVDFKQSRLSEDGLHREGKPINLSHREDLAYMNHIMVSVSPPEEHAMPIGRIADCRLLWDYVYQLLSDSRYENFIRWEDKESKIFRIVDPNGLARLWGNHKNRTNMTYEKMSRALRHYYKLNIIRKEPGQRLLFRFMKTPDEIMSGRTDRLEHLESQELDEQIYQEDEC

Chain of ETV1 (P50549 whole entry): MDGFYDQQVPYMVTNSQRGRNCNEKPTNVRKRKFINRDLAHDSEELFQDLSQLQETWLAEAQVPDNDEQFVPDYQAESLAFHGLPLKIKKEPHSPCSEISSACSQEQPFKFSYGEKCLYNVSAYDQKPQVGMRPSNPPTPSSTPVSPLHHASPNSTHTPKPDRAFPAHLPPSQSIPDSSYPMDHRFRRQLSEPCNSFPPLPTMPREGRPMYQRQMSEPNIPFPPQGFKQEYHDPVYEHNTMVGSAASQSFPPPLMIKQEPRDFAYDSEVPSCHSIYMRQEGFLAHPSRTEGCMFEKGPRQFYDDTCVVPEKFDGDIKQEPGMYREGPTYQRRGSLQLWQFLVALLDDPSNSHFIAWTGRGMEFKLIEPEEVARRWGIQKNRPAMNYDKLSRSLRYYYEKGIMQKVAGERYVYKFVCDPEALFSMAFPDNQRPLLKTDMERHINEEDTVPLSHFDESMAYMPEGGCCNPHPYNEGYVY

Take GGACTT: the binding signal is 1.08 fold enrichment (6-mer frequency, TF over GST control) in the assay with ELK4; 1.06 fold enrichment (6-mer frequency, TF over GST control) in the assay with ELF3; 1.22 fold enrichment (6-mer frequency, TF over GST control) with ETV1; 1.01 fold enrichment (6-mer frequency, TF over GST control) in the assay with ERF; 1.1 fold enrichment (6-mer frequency, TF over GST control) with ETV3L; 1.13 fold enrichment (6-mer frequency, TF over GST control) in the assay with ETS2. Besides, the binding signal is 1.08 fold enrichment (6-mer frequency, TF over GST control) with SPDEF; 1.13 fold enrichment (6-mer frequency, TF over GST control) with ETV7; 1.27 fold enrichment (6-mer frequency, TF over GST control) with ETV3; 1.13 fold enrichment (6-mer frequency, TF over GST control) in the assay with ETV6.

Source of the values: article PMC7862700, “An all-to-all approach to the identification of sequence-specific readers for epigenetic DNA modifications on cytosine”.
